Source: PubChem
LGR2 inh: inhibitors of bursicon-induced Drosophila LGR2 receptor cAMP signaling. inhibition, % at 9.99 µM. HEK293 LGR2, CRE-luciferase, bursicon-stimulated, 4 h. 380,000 tested, 0.35% active;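 active = drop in luminescence signal, shown as inhibition above about 50% in the replicate tests, limit read from the data, passing the limit was not always enough; inconclusive = probably only some replicates passing the limit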;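 also: agonist challenge used bursicon conditioned medium at about half maximal strength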
Shn3 3UTR inh: inhibitors of Schnurri-3 3'UTR reporter in osteoblasts. inhibition, % at 12.5 µM. Clone20 osteoblast Shn3 3'UTR firefly luciferase, 24 h. AID 588674. 360,000 tested, 0.52% active;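 active = mean inhibition of at least 75% with every replicate also reaching 75%; inconclusive = mean inhibition at least 75% but some replicate below; inactive = mean inhibition below 75%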
PAX8 inh HTS: inhibitors of PAX8 transcriptional activity in RMG-I cells; RMG-I TPO-luciferase reporter, SteadyGlo, 24 h; inhibition, % at 12.6 µM; 360,000 tested, 1.2% active;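 active = mean replicate inhibition at least 60% with every replicate also reaching 60%; inconclusive = only one of the two criteria is met; inactive = mean below 60% and not all replicates reaching 60%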;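 also: luciferase light reporting Pax8 driven TPO promoter activity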
CF NFkB block: inhibitors of cystic fibrosis induced NF-kB; KKLEB NF-kB-GFP reporter, PAF-induced, GFP fluorescence overnight; inhibition, % at 5 µM; 360,000 tested, 0.86% active;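 active = at least 50% inhibition at 5 µM, scaled per plate between neutral and stimulator controls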;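 also: PAF is a Pseudomonas aeruginosa culture filtrate used as stimulus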
EWS-Fli block: blocks EWS/Fli oncoprotein-driven transcription; A673 NR0B1-luciferase reporter, viability-normalised; inhibition, % at 12.6 µM; 350,000 tested, 0.67% active; AID 651661;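 active = mean inhibition of at least 50% after viability correction, with every replicate also passing that limit; inconclusive = mean reaches 50% but only one of two replicates passes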;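 also: firefly luciferase signal divided by Alamar Blue viability fluorescence both relative to DMSO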
KKLEB cytotox: CF airway cell cytotoxicity counter-screen | KKLEB CF airway cells viability, ATPlite luminescence, overnight; active compounds read low; cells stimulated with P. aeruginosa culture filtrate | AID 602141 | 360,000 tested, 0.36% active | activity change (cytotoxicity), % at 5 µM;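 active = corrected activity change at or below -50% at 5 µM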
Numbers stand for hits; n = inactive; u = inconclusive; x = not tested or not shown. Rows were chosen to be rich in hits. Some 2% of all compounds tested hit in one or more screens of this group.

SMILES	LGR2 inh	Shn3 3UTR inh	PAX8 inh HTS	CF NFkB block	EWS-Fli block	KKLEB cytotox
CO[C@@H]1CN(C)C(=O)c2cc(NC(=O)c3cc(C)on3)ccc2OC[C@H](C)N(C(=O)C2CC2)C[C@@H]1C	n	x	x	x	n	x
COc1ccc(C2CC(c3cccs3)=NN2C(=O)CCl)cc1OC (stereo unspecified)	n	n	n	n	58	n
Cn1c(CCN2CCN(c3ccccn3)CC2)nc2cc(NS(=O)(=O)c3ccccc3)ccc21	n	n	72	n	x	n
O=C(CN1C(=O)c2ccccc2S1(=O)=O)N1CCN(c2ccccc2F)CC1	x	n	x	n	x	n
CC(C)c1nnc(NC(=O)c2nc(S(=O)(=O)Cc3ccccc3)ncc2Cl)s1	n	94.2	n	99.8	63.7	-87.3
CCCS(=O)(=O)Nc1ccc(Nc2c3ccccc3nc3ccccc23)c(OC)c1	n	88	n	n	n	n
C[C@@H]1CN([C@@H](C)CO)C(=O)c2cc(C#Cc3ccc(F)cc3)cnc2O[C@H]1CN(C)C(=O)c1ccccc1F	n	x	n	x	n	x
COc1ccc([Si](C)(C)[C@H]2[C@H](CCO)O[C@@]3(C(=O)N(C)c4ccccc43)[C@@H]2C)cc1	x	x	n	x	n	x
O=C(O)C[C@H]1C=C[C@@H](NC(=O)c2ccncc2)[C@H](CO)O1	n	x	n	x	n	x
COc1ccc(Nc2c3c(nc4ccccc24)CCC3)c(OC)c1	n	n	n	n	n	n
Cc1noc(C)c1S(=O)(=O)N(C)C[C@H]1Oc2ccc(NS(=O)(=O)c3ccccc3)cc2CC(=O)N([C@H](C)CO)C[C@@H]1C	n	x	n	x	n	x
O=C1/C(=C\c2cccnc2)Sc2ccccc21	n	n	n	n	n	n
O=C(Cc1csc(Nc2nc(=S)[nH]c3ccccc23)n1)NCc1ccc(Cl)cc1	x	n	x	n	n	n
CC(C)(C)OC(=O)CNC(=O)c1[nH]cnc1C(=O)Nc1ccc(CNC(=O)OC(C)(C)C)cc1	x	n	n	n	n	n
CC(CC(=O)c1cccs1)CC(=O)c1cccs1	n	n	x	n	n	n
COCC#Cc1cnc2c(c1)C(=O)N([C@@H](C)CO)C[C@H](C)[C@@H](CN(C)C(=O)Nc1cc(F)ccc1F)O2	n	x	n	x	n	x
COc1ccccc1-c1cc(C(=O)Nc2cc(C)n(Cc3ccc(Cl)cc3)n2)no1	n	n	x	60.2	x	-76.4
COc1ccc2c3c([nH]c2c1)[C@H](CO)N(C(=O)c1ccccn1)CC31CCN(C(=O)C2CCCCC2)CC1	n	x	n	x	n	x
CC1CCCC(NC(=O)COC(=O)c2ccccc2Sc2ccccc2C#N)C1C (stereo unspecified)	n	n	133	n	n	n
CN(Cc1ccccc1)C(=O)c1[nH]cnc1C(=O)NCCCCCNC(=O)OC(C)(C)C	n	n	n	n	n	n
CN1/C(=C/C=C/c2n(C)c3cc([N+](=O)[O-])c([N+](=O)[O-])cc3[n+]2C)C(C)(C)c2ccccc21	u	n	100	n	n	n
CC1(C)CC(CC(=O)Nc2nccs2)(c2ccccc2)CCO1 (stereo unspecified)	n	n	69	n	n	n
COc1cc(-c2noc(C)c2/C=C/c2ccc(OC(C)=O)cc2)cc(OC)c1OC	n	n	69	n	64	n
O=C(Nc1ccc(-c2nc3ccccc3o2)cc1)c1ccc(N2CCOCC2)c([N+](=O)[O-])c1	n	91	x	52	n	-51
NCC[C@H]1CC[C@H](NS(=O)(=O)Cc2ccccc2)[C@@H](CO)O1	89	x	n	x	n	x
SMILES	LGR2 inh	Shn3 3UTR inh	PAX8 inh HTS	CF NFkB block	EWS-Fli block	KKLEB cytotox
C[C@H](CO)N1C[C@H](C)[C@H](CN(C)C(=O)Nc2ccc(F)cc2)OCCCC[C@H](C)Oc2ccc(NC(=O)Nc3ccccc3)cc2C1=O	59	x	n	x	n	x
C(=C\c1ccc2ccccc2n1)/c1ccccc1	94	n	n	n	74	n
Oc1ccc(Cl)cc1CNCc1ccc(Cl)cc1	n	n	n	n	n	n
O=C(NCCc1ccccc1)C(c1cccs1)N(C(=O)c1csnn1)C1CC1 (stereo unspecified)	x	n	n	n	x	n
O=C(COc1coc(CN2CCc3ccccc32)cc1=O)Nc1cccc(F)c1	n	n	x	64	n	-56
Cc1oc(=O)c(NC(=O)c2ccc(Cl)cc2)cc1C(=O)c1ccccc1	x	94.4	n	n	x	n
